Measured values: PubChem BioAssay
A number with no mark means an inactive call. The source made the active and inactive calls.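 Rule for the calls, unless noted: active = inhibition above the screen-wide mean plus 3 SD, about 51%; inactive = the rest.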

System: not listed separately
Assay: Nile Red efflux blockade in pump-expressing yeast – validation compound set, multiplex, phenotypic, pilot screen (AID 588506;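 active = efflux inhibition above 0.42, the validation set average plus 4 SD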;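 note: Nile Red retained in cells so higher fluorescence means more efflux inhibition; 0 = negative control wells and 1 = enniatin B 25 µM full block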)
Details: S. cerevisiae pump-expressing triplex, Nile Red efflux flow cytometry; at 10 µM; stronger effect = higher value; the pumps come from Candida albicans

Row | Compound | efflux inhibition (fraction of control)
1 | C[C@]12CC[C@@H]3c4ccc(OS(=O)(=O)O)cc4CC[C@H]3[C@@H]1CCC2=O | -0.24
2 | O=C1C2C3C=CC(C4CC34)C2C(=O)N1/N=C/c1ccc(-c2ccc([N+](=O)[O-])cc2)o1 (stereo not given) | 0.19
3 | Cc1oc2ccc(OC(=O)c3cccs3)cc2c1C(=O)OC(C)C | -0.09
4 | COc1ccc(CCN(C)CC(=O)Nc2cc(C)nc3ccccc23)cc1OC | 0.05
5 | C[C@]12C=CC(=O)C=C1CCC1C3CC[C@](O)(C(=O)CO)[C@@]3(C)CC3OC312 (stereo not given in full) | 0.22
6 | c1ccc2c(c1)CCCC2C1=NCCN1 (stereo not given) | -0.04
7 | C=CCc1cc(Cl)ccc1OCCOCCN(C)C | -0.17
8 | COc1cc2c(cc1OC)C(Cc1ccc(O)cc1)N(C)CC2 (stereo not given) | 0.27
9 | CCOc1ccc(C(=O)Nc2ccc(N3CCN(C(C)=O)CC3)cc2)cc1[N+](=O)[O-] | 0.27
10 | OCCN(CCO)c1ccc2ccccc2c1 | -0.21
11 | COc1ccc(CN(C)CCc2ccccn2)cc1OC | -0.03
12 | CC(=O)OCC1OC(n2ccc(=O)[nH]c2=O)C(O)C1O (stereo not given) | -0.26
13 | CC(=O)N1N=C(c2cccs2)CC1c1ccc(C)o1 (stereo not given) | 0.45 (active)
14 | Cc1cc(C)c2c(CCl)cc(=O)oc2c1 | 0.08
15 | NC12CC3CC(CC(C3)C1)C2 | -0.24
16 | CC12CCC(C(=O)N3CCCCC3)([C@H](Br)C1=O)C2(C)C (stereo not given in full) | -0.13
17 | CC(NCCC(c1ccccc1)c1ccccc1)c1ccccc1 (stereo not given) | 0.19
18 | O=P(O)(O)CP(=O)(O)O | 0
19 | CCCCC[C@H](O)/C=C/[C@@H]1[C@@H](C/C=C\CCCC(=O)OC)[C@@H](O)C[C@H]1O | 0.05
20 | Cc1cc(C(C)(C)C)cc(C)c1CC1=NCCN1 | 0.12

Row | Compound | efflux inhibition (fraction of control)
21 | CC1CCCc2sc3ncn(N)c(=N)c3c21 (stereo not given) | -0.24
22 | O=C1NC2(Nc3ccccc31)C(=O)Nc1ccc(Br)cc12 (stereo not given) | -0.13
23 | Cc1cc(-c2ccccc2)nnc1NCCN1CCOCC1 | 0
24 | Cc1ccccc1OCC(O)CN1CCN(C)CC1 (stereo not given) | 0.27
25 | COc1cc(/C=C/C(=O)N2CCCC2)cc(OC)c1OC | 0.02
26 | CNCCCN1c2ccccc2CCc2ccccc21 | -0.38
27 | Nc1c2c(nc3ccccc13)CCCC2 | 0.05
28 | COc1ccc(C2C3C(C)=NN=C3CC(C)(O)C2C(C)=O)cc1 (stereo not given) | -0.21
29 | O=c1c2ccccc2nnn1Cc1cccc2ccccc12 | -0.2
30 | CC1(C)CC(=O)C(C(=O)CCCCC(=O)C2C(=O)CC(C)(C)CC2=O)C(=O)C1 | -0.24
31 | COC(=O)c1ccc(CC(=O)c2ccc(O)cc2O)o1 | -0.24
32 | O=C(CCCCCCCC(=O)c1ccccc1)c1ccccc1 | -0.13
33 | CC(=O)OC[C@H]1O[C@@H](n2ncc(=O)[nH]c2=O)[C@H](OC(C)=O)[C@@H]1OC(C)=O | -0.13
34 | CC1CNCCN1S(=O)(=O)c1cccc2cnccc12 (stereo not given) | -0.07
35 | COc1cc(C2C(C(=O)c3ccc(C)o3)=C(O)C(=O)N2Cc2cccnc2)ccc1O (stereo not given) | 0.34
36 | Cc1ccccc1NC(=O)C1c2ccccc2Oc2ccccc21 | 0.16
37 | COc1ccc(-c2coc3cc(O)cc(O)c3c2=O)cc1 | -0.28
38 | Nc1cccc(C(=O)O)c1 | 0.05
39 | CCN1CCN(C(=O)N[C@@H](C(=O)N[C@@H]2C(=O)N3[C@@H]2SC(C)(C)[C@@H]3C(=O)O)c2ccccc2)C(=O)C1=O | 0.16
40 | COCCc1ccc(OCC(O)CNC(C)C)cc1 (stereo not given) | 0.21

Biological target: ATP-binding cassette sub-family B member 6 (Homo sapiens) (UniProt Q9NP58)
Sequence (Q9NP58 whole entry, looked up): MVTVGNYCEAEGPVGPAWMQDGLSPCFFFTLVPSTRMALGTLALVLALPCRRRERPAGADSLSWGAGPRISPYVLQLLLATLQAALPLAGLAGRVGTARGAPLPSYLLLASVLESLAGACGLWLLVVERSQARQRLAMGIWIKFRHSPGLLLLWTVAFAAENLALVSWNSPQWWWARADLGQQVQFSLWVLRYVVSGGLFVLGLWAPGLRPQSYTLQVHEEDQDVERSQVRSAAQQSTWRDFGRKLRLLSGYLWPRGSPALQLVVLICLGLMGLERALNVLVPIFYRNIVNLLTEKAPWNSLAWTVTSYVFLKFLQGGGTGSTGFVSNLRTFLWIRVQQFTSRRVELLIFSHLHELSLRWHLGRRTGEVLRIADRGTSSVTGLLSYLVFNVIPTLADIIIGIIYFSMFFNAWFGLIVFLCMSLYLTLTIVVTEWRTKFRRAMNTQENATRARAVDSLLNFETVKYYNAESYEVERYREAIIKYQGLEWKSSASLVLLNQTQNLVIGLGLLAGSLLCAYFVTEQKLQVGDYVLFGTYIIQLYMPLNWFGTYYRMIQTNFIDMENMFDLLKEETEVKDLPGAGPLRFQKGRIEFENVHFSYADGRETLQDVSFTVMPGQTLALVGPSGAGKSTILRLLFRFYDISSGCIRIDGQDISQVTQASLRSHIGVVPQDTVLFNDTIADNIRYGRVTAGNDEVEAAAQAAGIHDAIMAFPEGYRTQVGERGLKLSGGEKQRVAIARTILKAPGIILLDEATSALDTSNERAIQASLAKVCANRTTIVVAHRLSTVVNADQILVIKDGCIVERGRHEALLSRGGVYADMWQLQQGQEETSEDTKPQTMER
Assay: blockers of ABCB6-driven porphyrin uptake – K562-ABCB6 cells, flow cytometry, validation set, pilot screen (AID 588550);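 note: 0% = DMSO wells and 100% = benzethonium chloride 70 µM positive control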
Details: K562-ABCB6 porphyrin accumulation, 1 h, at 10 µM, stronger effect = higher value

Row | Compound | inhibition
41 | C[C@]12CC[C@@H]3c4ccc(OS(=O)(=O)O)cc4CC[C@H]3[C@@H]1CCC2=O | 11%
42 | O=C1C2C3C=CC(C4CC34)C2C(=O)N1/N=C/c1ccc(-c2ccc([N+](=O)[O-])cc2)o1 (stereo not given) | 7%
43 | Cc1oc2ccc(OC(=O)c3cccs3)cc2c1C(=O)OC(C)C | 2%
44 | COc1ccc(CCN(C)CC(=O)Nc2cc(C)nc3ccccc23)cc1OC | 5%
45 | C[C@]12C=CC(=O)C=C1CCC1C3CC[C@](O)(C(=O)CO)[C@@]3(C)CC3OC312 (stereo not given in full) | 113% (active)
46 | c1ccc2c(c1)CCCC2C1=NCCN1 (stereo not given) | 19%
47 | C=CCc1cc(Cl)ccc1OCCOCCN(C)C | 1%
48 | COc1cc2c(cc1OC)C(Cc1ccc(O)cc1)N(C)CC2 (stereo not given) | 8%
49 | CCOc1ccc(C(=O)Nc2ccc(N3CCN(C(C)=O)CC3)cc2)cc1[N+](=O)[O-] | 11%
50 | OCCN(CCO)c1ccc2ccccc2c1 | 10%
51 | COc1ccc(CN(C)CCc2ccccn2)cc1OC | 2%
52 | CC(=O)OCC1OC(n2ccc(=O)[nH]c2=O)C(O)C1O (stereo not given) | 9%
53 | CC(=O)N1N=C(c2cccs2)CC1c1ccc(C)o1 (stereo not given) | 9%
54 | Cc1cc(C)c2c(CCl)cc(=O)oc2c1 | 4%
55 | NC12CC3CC(CC(C3)C1)C2 | 15%
56 | CC12CCC(C(=O)N3CCCCC3)([C@H](Br)C1=O)C2(C)C (stereo not given in full) | 11%
57 | CC(NCCC(c1ccccc1)c1ccccc1)c1ccccc1 (stereo not given) | 9%
58 | O=P(O)(O)CP(=O)(O)O | -3%
59 | CCCCC[C@H](O)/C=C/[C@@H]1[C@@H](C/C=C\CCCC(=O)OC)[C@@H](O)C[C@H]1O | 13%
60 | Cc1cc(C(C)(C)C)cc(C)c1CC1=NCCN1 | 10%

Row | Compound | inhibition
61 | CC1CCCc2sc3ncn(N)c(=N)c3c21 (stereo not given) | 7%
62 | O=C1NC2(Nc3ccccc31)C(=O)Nc1ccc(Br)cc12 (stereo not given) | 9%
63 | Cc1cc(-c2ccccc2)nnc1NCCN1CCOCC1 | 19%
64 | Cc1ccccc1OCC(O)CN1CCN(C)CC1 (stereo not given) | 7%
65 | COc1cc(/C=C/C(=O)N2CCCC2)cc(OC)c1OC | -1%
66 | CNCCCN1c2ccccc2CCc2ccccc21 | 9%
67 | Nc1c2c(nc3ccccc13)CCCC2 | 11%
68 | COc1ccc(C2C3C(C)=NN=C3CC(C)(O)C2C(C)=O)cc1 (stereo not given) | 3%
69 | O=c1c2ccccc2nnn1Cc1cccc2ccccc12 | 13%
70 | CC1(C)CC(=O)C(C(=O)CCCCC(=O)C2C(=O)CC(C)(C)CC2=O)C(=O)C1 | 14%
71 | COC(=O)c1ccc(CC(=O)c2ccc(O)cc2O)o1 | -45%
72 | O=C(CCCCCCCC(=O)c1ccccc1)c1ccccc1 | 7%
73 | CC(=O)OC[C@H]1O[C@@H](n2ncc(=O)[nH]c2=O)[C@H](OC(C)=O)[C@@H]1OC(C)=O | -40%
74 | CC1CNCCN1S(=O)(=O)c1cccc2cnccc12 (stereo not given) | 2%
75 | COc1cc(C2C(C(=O)c3ccc(C)o3)=C(O)C(=O)N2Cc2cccnc2)ccc1O (stereo not given) | 9%
76 | Cc1ccccc1NC(=O)C1c2ccccc2Oc2ccccc21 | 12%
77 | COc1ccc(-c2coc3cc(O)cc(O)c3c2=O)cc1 | 7%
78 | Nc1cccc(C(=O)O)c1 | 6%
79 | CCN1CCN(C(=O)N[C@@H](C(=O)N[C@@H]2C(=O)N3[C@@H]2SC(C)(C)[C@@H]3C(=O)O)c2ccccc2)C(=O)C1=O | 7%
80 | COCCc1ccc(OCC(O)CNC(C)C)cc1 (stereo not given) | 7%
